Results: PubChem BioAssay (NCI)
About 79,000 compounds went through this panel and 15% of them were active in at least one assay; those are over-represented in the sample as a whole. Values without a mark were called inactive. The source made the active and inactive calls. Rule as the data show it: active = growth inhibition above about 70%; inactive = the rest.

Tests used:
[1] = NCI Yeast Anticancer Drug Screen. Data for the rad52 strain (AID 147);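 also: 0% = growth of vehicle-treated control cultures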; conditions: S. cerevisiae rad52 mutant growth inhibition, stronger effect = higher value
Outline: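 Genetically altered yeast (DNA damage repair defect) treated with compound; inhibition calculated relative to vehicle.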

[2] = NCI Yeast Anticancer Drug Screen. Data for the wt1 strain (AID 149);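 also: 0% = growth of vehicle-treated wt1 cultures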; conditions: S. cerevisiae wt1 strain (SPY 50644) growth inhibition, stronger effect = higher value
Outline: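 wt1 strain grown with compound or vehicle; inhibition taken from the growth difference.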

[3] = NCI Yeast Anticancer Drug Screen. Data for the rad50EPP+ strain (AID 151);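 also: 0% = growth of vehicle-treated control cultures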; conditions: S. cerevisiae rad50 mutant strain, stronger effect = higher value
Outline: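 Strain rad50EPP+; compound exposure; % growth inhibition vs vehicle.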

[4] = NCI Yeast Anticancer Drug Screen. Data for the mgt1 strain (AID 153); conditions: S. cerevisiae mgt1 mutant growth inhibition, stronger effect = higher value
Outline: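 Read-out: yeast growth inhibition vs vehicle control. Strain mgt1, drawn from a panel altered in DNA damage repair or cell cycle control.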

[5] = NCI Yeast Anticancer Drug Screen. Data for the rad50 strain (AID 155);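 also: 0% = growth of vehicle-only cultures of the same strain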; conditions: S. cerevisiae rad50 strain growth inhibition, stronger effect = higher value
Outline: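 DNA repair mutant yeast, compound exposure, growth read-out; inhibition is taken relative to vehicle.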

[6] = NCI Yeast Anticancer Drug Screen. Data for the mec2-1 strain (AID 157); conditions: S. cerevisiae mec2-1 strain, stronger effect = higher value
Outline: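 Cells of the genetically defined mec2-1 yeast strain are incubated with test compound. Inhibition of growth is calculated against vehicle-treated controls.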

[7] = NCI Yeast Anticancer Drug Screen. Data for the rad14 strain (AID 159);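 also: 0% = growth of vehicle-treated control cultures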; conditions: S. cerevisiae rad14 strain growth inhibition, stronger effect = higher value
Outline: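 DNA repair-defective yeast, compound-exposed; % growth inhibition derived by comparison with vehicle-treated controls.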

[8] = NCI Yeast Anticancer Drug Screen. Data for the sgs1 mgt1 strain (AID 161);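 also: 0% = growth of cultures given vehicle only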; conditions: S. cerevisiae sgs1 mgt1 strain, stronger effect = higher value
Outline: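 Mutant yeast exposed to compound; growth scored against vehicle-only wells.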

[9] = NCI Yeast Anticancer Drug Screen. Data for the CLN2oe strain (AID 163);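 also: 0% = growth of vehicle-only control cultures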; conditions: S. cerevisiae CLN2oe strain, stronger effect = higher value
Outline: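 Strain altered in cell-cycle control, incubated with compound; growth compared to solvent-treated controls.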

[10] = NCI Yeast Anticancer Drug Screen. Data for the cln2 rad14 strain (AID 165);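 also: 0% = growth equal to vehicle treated cultures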; conditions: S. cerevisiae cln2 rad14 strain, stronger effect = higher value
Outline: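 The screen exposed genetically defined yeast (cln2 rad14) to test compounds and scored growth inhibition relative to vehicle-treated controls.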

[11] = NCI Yeast Anticancer Drug Screen. Data for the bub3 strain (AID 167); conditions: S. cerevisiae bub3 mutant strain, stronger effect = higher value
Outline: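 In this screen, a yeast mutant lacking normal mitotic checkpoint function is challenged with compound. Relative growth versus vehicle gives the inhibition value.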

[12] = NCI Yeast Anticancer Drug Screen. Data for the wt2 strain (AID 169);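 also: 0% = growth of vehicle-treated yeast cultures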; conditions: S. cerevisiae wt2 strain growth inhibition, stronger effect = higher value
Outline: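 Steps: yeast strain treated with compound; growth recorded; inhibition calculated relative to cultures given vehicle alone.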

[13] = NCI Yeast Anticancer Drug Screen. Data for the mlh1 strain (AID 171);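 also: 0% = growth of vehicle-treated control cultures of the same strain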; conditions: S. cerevisiae mlh1 strain growth inhibition, stronger effect = higher value
Outline: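 Yeast screen: mutant strain plus compound, growth scored against vehicle control wells.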

[14] = NCI Yeast Anticancer Drug Screen. Data for the sgs1 strain (AID 173);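 also: 0% = growth of vehicle-only control cultures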; conditions: S. cerevisiae sgs1 mutant, stronger effect = higher value
Outline: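 Inhibition of yeast growth served as the measure. The mutant strain was treated with each compound, and growth was normalised to cultures receiving vehicle alone.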

[15] = NCI Yeast Anticancer Drug Screen. Data for the mlh1 rad18 strain (AID 175); conditions: S. cerevisiae mlh1 rad18 strain growth inhibition, stronger effect = higher value
Outline: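 Compound-treated yeast growth, normalised to vehicle controls. Strain bears defined DNA repair mutations.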

[16] = NCI Yeast Anticancer Drug Screen. Data for the rad18 strain (AID 177); conditions: S. cerevisiae rad18 mutant growth inhibition, stronger effect = higher value
Outline: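 Inhibition values reflect reduced yeast growth compared with vehicle-treated controls, using a strain engineered with a DNA damage repair defect.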

[17] = at 5.0 µM (retest, dose inferred, filed as 0.5)
[18] = at 50.0 µM (retest, dose inferred, filed as 5.0)

O=[N+]([O-])c1ccc2nc3ccccc3cc2c1
growth inhibition ([1]; at 1.2 µM): 3% | growth inhibition ([1]; at 3.7 µM): 13% | growth inhibition ([1]; at 11.0 µM): 35% | growth inhibition ([1]; at 33.0 µM): 74% (active) | growth inhibition ([1]; at 100.0 µM): 96% (active) | growth inhibition ([2]; at 1.2 µM): -5% | growth inhibition ([2]; at 3.7 µM): -4% | growth inhibition ([2]; at 11.0 µM): -7% | growth inhibition ([2]; at 33.0 µM): 21% | growth inhibition ([2]; at 100.0 µM): 81% (active) | growth inhibition ([3]; at 1.2 µM): 22% | growth inhibition ([3]; at 3.7 µM): 63% | growth inhibition ([3]; at 11.0 µM): 85% (active) | growth inhibition ([3]; at 33.0 µM): 90% (active) | growth inhibition ([3]; at 100.0 µM): 96% (active) | growth inhibition ([4]; at 1.2 µM): -1% | growth inhibition ([4]; at 3.7 µM): -5% | growth inhibition ([4]; at 11.0 µM): -1% | growth inhibition ([4]; at 33.0 µM): 29% | growth inhibition ([4]; at 100.0 µM): 86% (active) | growth inhibition ([5]; at 1.2 µM): 1% | growth inhibition ([5]; at 3.7 µM): 22% | growth inhibition [5, 17]: -16% | growth inhibition ([5]; at 11.0 µM): 59% | growth inhibition ([5]; at 33.0 µM): 89% (active) | growth inhibition [5, 18]: 92% (active) | growth inhibition ([5]; at 50.0 µM): 87% (active) | growth inhibition ([5]; at 100.0 µM): 95% (active) | growth inhibition ([6]; at 1.2 µM): -2% | growth inhibition ([6]; at 3.7 µM): 1% | growth inhibition [6, 17]: -37% | growth inhibition ([6]; at 11.0 µM): 8% | growth inhibition ([6]; at 33.0 µM): 27% | growth inhibition [6, 18]: 85% (active) | growth inhibition ([6]; at 50.0 µM): 55.5% | growth inhibition ([6]; at 100.0 µM): 84% (active) | growth inhibition ([7]; at 1.2 µM): 0% | growth inhibition ([7]; at 3.7 µM): 9% | growth inhibition ([7]; at 11.0 µM): 20% | growth inhibition ([7]; at 33.0 µM): 45% | growth inhibition ([7]; at 100.0 µM): 91% (active) | growth inhibition [8, 17]: -40% | growth inhibition [8, 18]: 89% (active) | growth inhibition ([8]; at 50.0 µM): 68.2% | growth inhibition ([9]; at 1.2 µM): -6% | growth inhibition ([9]; at 3.7 µM): -2% | growth inhibition ([9]; at 11.0 µM): 5% | growth inhibition ([9]; at 33.0 µM): 18% | growth inhibition ([9]; at 100.0 µM): 54% | growth inhibition [10, 17]: -59% | growth inhibition [10, 18]: 16% | growth inhibition ([10]; at 50.0 µM): 0.1% | growth inhibition ([11]; at 1.2 µM): -2% | growth inhibition ([11]; at 3.7 µM): -2% | growth inhibition [11, 17]: -51% | growth inhibition ([11]; at 11.0 µM): 14% | growth inhibition ([11]; at 33.0 µM): 39% | growth inhibition [11, 18]: 91% (active) | growth inhibition ([11]; at 50.0 µM): 69% | growth inhibition ([11]; at 100.0 µM): 94% (active) | growth inhibition ([12]; at 1.2 µM): 0% | growth inhibition ([12]; at 3.7 µM): 1% | growth inhibition ([12]; at 11.0 µM): 3% | growth inhibition ([12]; at 33.0 µM): 33% | growth inhibition ([12]; at 100.0 µM): 89% (active) | growth inhibition ([13]; at 1.2 µM): 7% | growth inhibition ([13]; at 3.7 µM): 0% | growth inhibition ([13]; at 11.0 µM): 14% | growth inhibition ([13]; at 33.0 µM): 51% | growth inhibition ([13]; at 100.0 µM): 96% (active) | growth inhibition ([14]; at 1.2 µM): -2% | growth inhibition ([14]; at 3.7 µM): 13% | growth inhibition ([14]; at 11.0 µM): 36% | growth inhibition ([14]; at 33.0 µM): 80% (active) | growth inhibition ([14]; at 100.0 µM): 97% (active) | growth inhibition [15, 17]: -71% | growth inhibition [15, 18]: 90% (active) | growth inhibition ([15]; at 50.0 µM): 89.1% (active) | growth inhibition ([16]; at 1.2 µM): 14% | growth inhibition ([16]; at 3.7 µM): 32% | growth inhibition ([16]; at 11.0 µM): 67% | growth inhibition ([16]; at 33.0 µM): 87% (active) | growth inhibition ([16]; at 100.0 µM): 96% (active)
